aSyn tox rescue: alpha-synuclein toxicity suppression in yeast; S. cerevisiae alpha-synuclein toxicity rescue, BacTiter-Glo growth, 24 h; Potency, µM (series often up to 46.1 µM), hits mostly activators; 0.02% of 94,000 active; AID 1347070; active means well fitted activation curve with a large enough effect; further: 0% is about no effect
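Growth restoration measured by BacTiter-Glo luminescence after 24 hr at 30 deg C; alpha-synuclein yeast, raffinose-pregrown to mid-log, were added at OD600=0.02 in galactose medium onto pinned compounds.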
Active calls of the source: *; i = inactive. This is one part of a sample in which hits are shown more often than they occur. Potency means the concentration at half of the fitted maximal effect.

SMILES | aSyn tox rescue
CCOc1cc(-c2nc(-c3ccc(-c4ccc(C)cc4)nc3OC)no2)cc(OCC)c1OCC | i
COc1ccc(C(=O)Nc2cccc(C(=O)OCc3cc(=O)n4nc(C5CC5)sc4n3)c2)cc1 | i
COc1ccc(-c2nc3ccc(NS(=O)(=O)c4ccccc4)cc3o2)cc1 | i
Cc1cc(C)cc(OCc2cc(=O)n3c4c(sc3n2)CCCC4)c1 | i
Cc1ccc2nc(N(Cc3cccnc3)C(=O)Cc3ccccc3)sc2c1 | i
CCC(C)NC(=O)c1cc2cc(S(=O)(=O)N3CCCCC3)ccc2n1C (configuration not stated) | i
CSc1ccc(C2c3[nH]c4ccccc4c3CCN2C(=O)CCc2ccccc2)cc1 (configuration not stated) | i
COc1ccc(CNC(=O)c2ccc3c(c2)CCN3S(=O)(=O)c2ccc(C)cc2)cc1 | i
O=C(CN1CCC(NC(=O)Nc2ccc(F)cc2)CC1)Nc1ccccc1[N+](=O)[O-] | i
O=C(NCc1ccccc1)c1ccc2c(c1)sc1nc(-c3ccc(F)cc3)cn12 | i
CCc1cccc(NC(=O)CCS(=O)(=O)c2ccc(C)cc2)c1 | i
Cc1ccc(C)c(N2CCN(CCCNC(=O)Cn3c(-c4cccs4)cc4ccccc43)CC2)c1 | i
COC(=O)c1ccc(NC(=O)c2c(NCc3cccc(F)c3)sc3c2CCCC3)cc1 | i
CCN(CC)c1ccc(NS(=O)(=O)c2cc3[nH]c(=O)c(=O)[nH]c3cc2C)c(C)c1 | i
COc1cc2c(cc1NS(=O)(=O)c1cccc(C#N)c1)n(C)c(=O)n2C | i
Cc1ccccc1Nc1nnc(-c2ccc(C)c(S(=O)(=O)NCC3CCCO3)c2)c2ccccc12 (configuration not stated) | i
CCOc1ccc(-c2cc3nc(C4CCN(C(=O)OC(C)(C)C)CC4)c(C(=O)Nc4ccc(C)cc4C)cn3n2)cc1 | i
CCOc1ccc(NC(=O)Cn2c(=O)n(CCCS(=O)(=O)C3CCCCC3)c(=O)c3ccccc32)cc1 | i
Cc1nc2c(-c3ccccc3)c(C)nn2c(C)c1CCC(=O)NCc1ccc(F)cc1 | i
Fc1ccc(-c2noc3ncnc(NC4CCCCC4)c23)cc1 | i
Cc1cc(C)c2nc(N(Cc3cccnc3)C(=O)Cc3ccccc3)sc2c1 | 13µM*
CC1=C(C(=O)N2CCN(c3ccccc3)CC2)C2(CCCCC2)OC1=O | i
Cn1cc(CCCC(=O)NCc2cccc(Br)c2)c2ccccc21 | i
Cc1ccc(NC(=O)c2cc(S(=O)(=O)N3CCCCCC3)ccc2F)cc1F | i
COc1ccc(C2C=C(c3ccc(Cl)cc3)Nc3nc(-c4ccc(Cl)cc4)nn32)cc1 (configuration not stated) | i
SMILES | aSyn tox rescue
O=C(Cn1cc(SCc2ccc(C(F)(F)F)cc2)c2ccccc21)N1CCOCC1 | i
O=C(CCC1CCCC1)N1CCc2c([nH]c3ccccc23)C1c1ccc(F)cc1 (configuration not stated) | i
CCc1ccc(NS(=O)(=O)c2c(-c3ccccc3)csc2C(=O)OC)cc1 | 25µM*
Cn1c(/C(C#N)=C/c2ccc(C(F)(F)F)cc2)nc2ccccc21 | 2.5µM*
COc1ccc(NC(C)=O)cc1NC(=O)C1(c2cccs2)CCOCC1 | i
CCOC(=O)c1cc(C)n(CC2CCC(C(=O)Nc3cccc(C(C)=O)c3)CC2)c1C (configuration not stated) | i
CCCCn1cc(S(=O)(=O)c2ccc(CC)cc2)c(=O)c2cc(F)c(N3CCOCC3)cc21 | i
CCOC(=O)c1cccc(NC(=O)[C@@H](c2ccccc2)N2Cc3ccccc3C2=O)c1 | i
Cc1ccc(NC(=O)CCNS(=O)(=O)c2ccc3c(c2)CCCC(=O)N3)cc1 | i
CCOc1ccc(C(=O)N2CCC(c3ccncc3)CC2)cc1 | i
COc1ccc(C2CC(=O)c3cnc4c(-c5ccccc5)c(C)nn4c3C2)cc1OC (configuration not stated) | i
COc1ccc(NC(=O)CSc2oc(-c3ccc(F)cc3)nc2S(=O)(=O)c2ccc(C)cc2)c(OC)c1 | i
COc1ccc(NC(=O)c2c(NCc3ccc(C)o3)sc3c2CCC(C)C3)cc1 (configuration not stated) | 14µM*
CC(C)(C)OC(=O)N1CCC(c2c(C(=O)NCc3ccco3)cnn2-c2ccccc2)CC1 | i
Cc1ccc2nc(Nc3cccc(C(F)(F)F)c3)c3nnnn3c2c1 | i
Cn1c(=O)n(CCCc2ccccc2)c(=O)c2c1nc1n2CCN1c1ccccc1 | i
CNC(=O)c1cnc2sc(N3CCCCCC3)nn2c1=O | i
O=C(CCSCc1cccc(Cl)c1)NCc1ccc(F)cc1Cl | 28µM*
CC1CCN(C(=O)c2cc(-c3ccc(Br)cc3)on2)CC1 | i
CCOc1ccc(CCNc2ncnc3onc(-c4ccc(F)cc4)c23)cc1OCC | i
CN(C(=O)CSc1nc2ccc(NC(=O)c3ccc(F)cc3)cc2s1)c1ccccc1 | i

Screening data (PubChem)
